Records with an inconclusive call do not appear. Entries that show only a call come without a potency. Active and inactive are the calls of the source. The call rests on the fitted dose curve; in most records, active means well fitted cell-killing curve with a large enough effect in the repeat runs; inconclusive means weak or mixed curves, or effect the other way; inactive means flat fitted curve, though single readings scatter.
Assay: qHTS RealTime-Glo MT Cell Viability Assay in HEK293 cells - 0 hour (AID 1224880); further: nearly all actives have a fitted effect of over 45% in size
Details: RealTime-Glo luminescence; series mostly up to 76.8 µM
From the text: U.S. Tox21 Program National Center for Advancing Translational Sciences [NCATS] NIH Chemical Genomics Center [NCGC] U.S. Environmental Protection Agency [EPA] National Institutes of Environmental Health Sciences [NIEHS] National Toxicology Program [NTP] U.S. Food and Drug Administration [FDA] Tox21 Assay Overview: Measure of cell viability is critical in the cell-base assay. Analysis of cell viability is necessary for the characterization of cell responses to cytotoxic drugs and environmental stress. A RealTime-Glo MT Cell Viability Assay to monitor cell viability in real time of continues cell culture during 40 hours of compound treatment was used to screen Tox21 10K library compounds in Hek293 cells. The RealTime-Glo MT Cell Viability Assay is a nonlytic, homogeneous, bioluminescent method to measure cell viability in real time using a simple, plate-based method. The assay involves adding NanoLuc luciferase and a cell-permeant prosubstrate to cells in culture. Viable cells reduce the proprietary prosubstrate to generate a substrate for NanoLuc luciferase. This substrate diffuses from cells into the surrounding culture medium, where it is rapidly used by the NanoLuc Enzyme to produce a luminescent signal. The signal correlates with the number of viable cells, making the assay well suited for cytotoxicity studies.
Tox21 Assay Protocol Summary: The mixture of Hek293 cell suspension and reagents were dispensed at 600cells/6 ul/well in 1536-well tissue culture treated black solid bottom plates using a Multidrop dispenser. After the assay plates were incubated at a 37 C/5% CO2 incubator for 5 hours, 23 nL of compounds dissolved in DMSO, positive and negative controls was transferred to the assay plate by a pintool work station. The plates were incubated at 37 C for 40 hours. The luminescence intensity were measured at 0h, 8h, 16h, 24h, 32h and 40h time points using ViewLux plate reader during compound treatment.
Potency means the concentration at half of the fitted maximal effect.

Row | Structure (SMILES) | Potency
1 | C[C@]1(Cn2ccnn2)[C@H](C(=O)O)N2C(=O)C[C@H]2S1(=O)=O | inactive
2 | O=Cc1c2ccccc2c(Cl)c2ccccc12 | inactive
3 | COC(=O)CCS | inactive
4 | O=c1[nH]ncc2ccccc12 | inactive
5 | O=C(O)CCC(=O)C(=O)O | inactive
6 | O=C(O)c1cccc(-c2noc(-c3ccccc3F)n2)c1 | inactive
7 | C[C@@]12CCC[C@H]1[C@@H]1CC[C@H]3C[C@@H](O)CC[C@]3(C)[C@H]1CC2 | inactive
8 | CCC1NC(=O)c2cc(S(N)(=O)=O)c(Cl)cc2N1 (stereo not given) | inactive
9 | CCC(=O)OC | inactive
10 | C1COC1 | inactive
11 | CC(C)(C)CC(=O)OCC(=O)[C@@]1(O)CC[C@H]2[C@@H]3CCC4=CC(=O)C=C[C@]4(C)[C@H]3[C@@H](O)C[C@@]21C | 7.56 µM (active)
12 | OC1(c2ccccc2)CCNCC1 | inactive
13 | CCOC(=O)OC(C)OC(=O)[C@@H]1N2C(=O)[C@@H](NC(=O)[C@H](N)c3ccccc3)[C@H]2SC1(C)C (stereo not given in full) | inactive
14 | CCCCCCCCCI | inactive
15 | CCN(CC)CCNC(=O)COc1ccc(OC)cc1 | inactive
16 | CC(O)c1ccccc1 (stereo not given) | inactive
17 | O=C1c2ccccc2C(=O)C1c1nc2ccccc2c(Br)c1O | inactive
18 | O=C1C(=O)c2ccccc2C(O)=C1C1CCC(c2ccc(Cl)cc2)CC1 (stereo not given) | 7.56 µM (active)
19 | C=CC(=O)OCC1CC2CC1C1CCC(COC(=O)C=C)C21 (stereo not given) | inactive
20 | O=C1Cc2ccccc2N1c1c(Cl)cccc1Cl | inactive

Row | Structure (SMILES) | Potency
21 | N#[N+]c1ccc2c(S(=O)(=O)[O-])cccc2c1O | inactive
22 | c1csc(SSc2cccs2)c1 | inactive
23 | CCCCC(CC)COP(=O)(O)O (stereo not given) | inactive
24 | Oc1c(I)cc(I)c2cccnc12 | inactive
25 | CN(C(=O)CN(CCO)CC(=O)N(C)C(C)(C)Cc1ccccc1)C(C)(C)Cc1ccccc1 | inactive
26 | CC(C)c1nc(CN(C)C(=O)N[C@H](C(=O)N[C@@H](Cc2ccccc2)C[C@H](O)[C@H](Cc2ccccc2)NC(=O)OCc2cncs2)C(C)C)cs1 | inactive
27 | CCCCCCNC(=O)n1cc(F)c(=O)[nH]c1=O | inactive
28 | CC(=O)[C@H]1[C@H](C#N)C[C@H]2[C@@H]3CC=C4C[C@@H](O)CC[C@]4(C)[C@H]3CC[C@@]21C | inactive
29 | CCC(=O)C1CC(C(C)C)CC=C1C (stereo not given) | inactive
30 | O=c1c(O)c(-c2ccc(O)cc2)oc2cc(O)cc(O)c12 | inactive
31 | CCOC(=O)c1ccc(OCCN2C[C@H](O)[C@@H](O)[C@H](O)[C@H]2CO)cc1 | inactive
32 | CC(=O)Nc1cc(S(=O)(=O)O)cc2cc(S(=O)(=O)O)c(N=Nc3ccccc3)c(O)c12 | inactive
33 | CCOC(=O)[C@H](CCc1ccccc1)N[C@@H](C)C(=O)N(CC(=O)O)C1Cc2ccccc2C1 | inactive
34 | Cc1cc(C)c(N)cc1C | inactive
35 | Nc1ncnc2c1ncn2[C@H]1CC[C@@H](CO)O1 | inactive
36 | c1cc(N(CC2CO2)CC2CO2)ccc1Cc1ccc(N(CC2CO2)CC2CO2)cc1 (stereo not given) | inactive
37 | C=CC(C)(CCC=C(C)C)OC(=O)CC(C)C (stereo not given) | inactive
38 | C=CC(=O)[O-].C=CC(=O)[O-].[Zn+2] | inactive
39 | FC(F)(F)c1ccccc1Cl | inactive
40 | Cc1cccc(N(C)C(=S)Oc2ccc3c(c2)CCC3)c1 | inactive

Reference: PubChem BioAssay (Tox21)
